This passage reports Potency and activity change, negative = inhibition results from PubChem BioAssay AID651784 (National Center for Advancing Translational Sciences (NCATS), 2012).

The structures appear in SMILES notation. Results filed as inconclusive are left out. Active and inactive are the calls of the source. The call rests on the fitted dose curve; in most records, active means well fitted inhibition curve with a large enough effect; inconclusive means small, poorly fitted or top-dose-only effect; inactive means no such curve, though single readings can be large or run the other way.
Potency means the concentration at half of the fitted maximal effect.

A short description of the test: Acumen qHTS Assay for Inhibitors of the mTORC1 Signaling Pathway in MEF (Tsc2-/-, p53-/-) Cells: Hit Validation. Further: nearly all actives have a fitted effect of over 65% in size. Conditions: Acumen imaging; activity change, negative = inhibition: at 37.3 µM (top of the series). An excerpt: The mammalian target of rapamycin (mTOR) is an intracellular serine/threonine kinase Aberrant regulation of mTOR signaling plays a causative role in a number of human diseases, including cancer, benign tumors such as lymphangioleiomyomatosis (LAM) and Tuberous Sclerosis Complex (TSC), and metabolic diseases such as diabetes and obesity. This project aims to identify inhibitors of ribosomal protein S6 (rpS6) phosphorylation. The phosphorylation of rpS6 is a key event downstream of mTOR activation. The assay uses a phospho-specific antibody of phospho-rpS6 to detect inhibitors of mTOR activation. Mutations in the Tsc1 and Tsc2 genes are the underlying genetic lesions responsible for TSC, causing constitutive activation of the mTORC1 pathway and leading to profound effects on cell metabolism. Aberrant metabolism in cancer has recently received significant attention as a target to develop therapeutic agents in the treatment of cancer.1 As Tsc2-/- cells have lost the ability to respond to energy and growth factor deprivation, these cells are unable to properly down regulate cellular biosynthetic processes in response to metabolic stress, and are thus extremely sensitive to glucose deprivation-induced death.2 A central goal of this project is to explore the unique cell survival and metabolic properties of cells with Tsc1 or Tsc2 by screening for compounds that selectively target the Tsc2-/- MEFs by screening both Tsc2-/- and WT MEF cell lines. We hope to better understand these aspects of TSC physiology in order to exploit them for therapeutic benefit.
NIH Molecular Libraries Probe Production Centers Network [MLPCN]
NIH Chemical Genomics Center [NCGC]
Assay Submitter (PI): Blenis, John; Harvard University
For quantitative high throughput analysis of mTORC1 signaling, we developed a cell-based assay for immuno-fluorescence based detection of rpS6 phosphorylation on the Acumen Explorer that will be used a platform for the primary small molecule screen. Mouse embryonic fibroblasts (MEFs) are cultured in 1536-well plates using DMEM + 10% FBS. Twenty-four hrs after plating, test compounds (solubilized in DMSO) are delivered and incubated with the cells for 24 hrs at 37 degree Celsius. Following the incubation, media with compound is aspirated and the cells are fixed in 4% paraformaldehyde (PFA) containing PBS + 0.2% TX-100. Next, PFA is aspirated, cells are washed two times with PBS plus 0.2% TX-100 and the cells are blocked for 1 hr at room temperature (blocking buffer: LiCOR Blocking Buffer plus 0.2% TX-100). This is followed by aspiration and staining with Alexa-488 conjugated-phospho-rpS6 Ser235/236 antibody for 2 hours at room temperature (Cell Signaling Technology # 4803, 1:50 dilution in blocking buffer). Cells are washed two times with PBS plus 0.2% TX-100, and stained with 10 uM propidium iodide (PI) for 20-25 minutes for cell number measurement (1:500 dilution of Hoescht staining is also added for IN Cell imaging). The plates are scanned on the Acumen Explorer laser scanning instrument (TTP Labtech) using the 488nm laser for simultaneous excitation of the Alexa-488 and PI. […] Fluorescence emission from the PI stain is selected using a 575-640 nm band pass filter. The normalized phospho-S6 staining is calculated as the ratio of the integrated Alexa 488 intensity divided by the integrated PI intensity for the single concentration rapamycin control (7.5 nM) and DMSO columns. […] Inhibition of the pathway is defined based on the normalized phospho-S6 intensity in rapamycin treated cells. Active cells are defined as those with a normalized phospho-S6 staining above this threshold, and each treatment is reported as the % positive cells in the well, where thresholds are defined by selecting wells with the highest and lowest signal and differentiating between the % non-active and % active populations. In addition to the pathway specific phospho-S6 endpoint, the number of PI stained cells from the Acumen is recorded as a measure of cell viability. […]
Background: Quantitative high-throughput screening tests each substance at several concentrations.
Regarding `COc1ccc(OCC(O)Cn2c(=N)n(CCN3CCCCC3)c3ccccc32)cc1` (stereo not given), the Potency was 16.5 µM (active).
On the same count and under the same terms, as for `CCNC(=O)c1c(NC(=O)c2nc(S(=O)(=O)CC)ncc2Cl)sc2c1CCCC2`, the figure is 1.31 µM (active).
Turning to `Cc1cc(C)c(NC(=O)C2CCN(c3nc4ccccc4n4cccc34)CC2)c(C)c1`, the Potency was 14.7 µM (active).
Turning to `CCc1cnc2c(c1SCC(=O)NCc1ccc(F)cc1)c(=O)n(C)c(=O)n2C`, the activity change, negative = inhibition turned out to be 5.42%.
As for `O=C(Cn1c(=O)c2cccn2c2ccccc21)NCc1ccccc1F`, the activity change, negative = inhibition was 18.1%.
For the compound `CCOc1ccc(NC(=O)CSc2oc(-c3ccc(F)cc3)nc2S(=O)(=O)c2ccc(C)cc2)cc1`, the Potency was 4.65 µM (active).
On the same count and under the same terms, as for `CCOc1ccccc1NC(=O)CN1C(=O)C(=O)c2ccccc21`, the figure is 18.5 µM (active).
For the compound `CCOc1ccccc1Nc1nc(-c2cccc(Cl)c2)c2c(n1)-c1ccccc1OC2`, the activity change, negative = inhibition is -15.1%.
In the case of `COc1ccc(NC(=O)c2c(C)oc3ccc(O)c(CN4CCCC(C)C4)c23)cc1Cl` (stereo not given), the Potency is 9.27 µM (active).
Consider `CCOc1ccc(S(=O)(=O)N(C(=O)c2ccncc2)c2ccc3oc(C)c(C(=O)OC)c3c2)cc1`, for which the Potency was 3.69 µM (active).
Turning to `O=C(NCc1ccccc1)c1ccc2c(c1)N(Cc1ccccc1F)C(=O)c1ccccc1S2=O` (stereo not given), the activity change, negative = inhibition is -33%.
Turning to `CCc1nnc(SC(CC)C(=O)Nc2cccc(OC)c2)c2cc3oc(C)cc3n12` (stereo not given), the activity change, negative = inhibition is -6.5%.
Still for that read-out and setting: as for `COc1ccc2c(c1)CC(C(=O)Nc1cc(Cl)ccc1C)CO2` (stereo not given), the figure is -12.5%; as for `Cn1nc(-c2ccc(OCC(=O)Nc3ccccc3)cc2)c2ccccc2c1=O`, -11.2%; as for `O=C(Nc1ccccc1)N(Cc1cccc(Cl)c1)c1ccccn1`, 14.8%.
On the same count and under the same terms, as for `Cc1ccc(-c2noc(CCC(=O)N(C)c3ccccc3F)n2)cc1`, the figure is 5.93%.
In the case of `CN(C)c1ccc(Nc2nc3ccccc3n3nnnc23)cc1`, the activity change, negative = inhibition was -10%.
Regarding `COc1ccccc1NC(=O)c1sc(-c2ccc(Cl)cc2)cc1N`, the activity change, negative = inhibition was determined as 1.3%.
Still for that read-out and setting: as for `CCc1ccc(S(=O)(=O)N(C(=O)Oc2ccccc2)c2ccc3oc(C)c(C(=O)OC)c3c2)cc1`, the figure is -70.3%.
On to `CCCS(=O)(=O)c1ncc(Cl)c(C(=O)N2CCN(c3ccc(OC)cc3)CC2)n1`, for which the Potency was 7.36 µM (active).
Consider `CCS(=O)(=O)c1oc(-c2ccc(F)cc2)nc1S(=O)(=O)c1ccc(Br)cc1`, for which the Potency is 4.14 µM (active).
For `CCOC(=O)c1sc2ccccc2c1S(=O)(=O)Nc1ccc(CC)cc1`, the activity change, negative = inhibition is -9.52%.
Same read-out and setting: as for `COc1ccc(NS(=O)(=O)c2ccc(-n3cccn3)cc2)cc1OC`, the figure is -78.8%; as for `Cc1oc(-c2ccccc2F)nc1Cn1c(SCc2cccc(Cl)c2)nc2ccncc21`, -12.7%.
In the case of `CCCCS(=O)(=O)c1oc(-c2ccc(F)cc2)nc1S(=O)(=O)c1ccccc1`, the activity change, negative = inhibition was -151%.
Consider `CCCCS(=O)(=O)c1oc(-c2cccs2)nc1S(=O)(=O)c1ccccc1`, for which the Potency was 2.07 µM (active).
Take `O=C(Nc1ccc(Cl)cc1)c1cc(S(=O)(=O)N2CCCc3ccccc32)ccc1F`: the activity change, negative = inhibition is -18.3%.
On to `CCS(=O)(=O)c1ncc(Cl)c(C(=O)N(Cc2ccccc2)Cc2ccco2)n1`, for which the Potency is 5.21 µM (active).
Turning to `CCCCS(=O)(=O)c1nc(-c2ccc(Br)cc2)cc(-c2ccccc2)c1C#N`, the Potency is 6.56 µM (active).
With `CCC(C)Sc1oc(-c2ccco2)nc1S(=O)(=O)c1ccc(C)cc1` (stereo not given), the activity change, negative = inhibition came out at 3.02%.
Take `CC1CCCN(CCCNC(=O)c2ccc3c(c2)N(Cc2ccc(Cl)cc2)C(=O)c2ccccc2S3(=O)=O)C1` (stereo not given): the Potency was 13.1 µM (active).
In the case of `Cc1ccc(C)c(NC(=O)Nc2cc3c(cc2N2CCCCC2)n(C)c(=O)n3C)c1`, the activity change, negative = inhibition came out at 3.56%.
For `CCCCN1C(=O)C(O)(c2c(C)[nH]c3ccccc23)c2cc(Br)ccc21` (stereo not given), the activity change, negative = inhibition was -47%.
On to `CCCCN(C)CC(O)Cn1cc(/C=C/C(=O)c2ccc(C)cc2)c2ccccc21` (stereo not given), for which the Potency is 13.1 µM (active).
Consider `CCOC(=O)c1[nH]c2ccccc2c1NC(=O)c1ccccc1OCC`, for which the Potency was 2.93 µM (active).
Take `Cc1ccc(NC(=O)c2nc(S(=O)(=O)Cc3cccc(C)c3)ncc2Cl)cc1`: the activity change, negative = inhibition was -108%.
On to `COc1ccc(Oc2nc3c(C)cccn3c(=O)c2/C=C(\C#N)c2nc3ccccc3[nH]2)cc1`, for which the activity change, negative = inhibition was determined as 11.5%.
Regarding `CCOC(=O)N1CCN(Cc2nc3cc(NC(=O)CC(C)C)ccc3n2C(C)C)CC1`, the Potency is 2.61 µM (active).
On to `CCS(=O)(=O)c1ncc(Cl)c(C(=O)NCc2ccccc2)n1`, for which the Potency was 6.56 µM (active).
On to `Cc1cc(C)c(NC(=O)Cn2c(=O)n(Cc3ccc(C(=O)NCc4ccc5c(c4)OCO5)cc3)c(=O)c3ccccc32)c(C)c1`, for which the Potency was 5.85 µM (active).
